Experimental data from the supplement of paper PMC12669032.

Key:
Assay in all cases: growth AUC relative to DMSO control (median of replicates) (fraction); higher = more growth (less inhibition), active = hit call of the paper
Conditions in all cases: 20 µM; 24 h;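 active = AUC reduced over 20% with Padj below 0.05 in at least 2 of 3 replicates; inactive = otherwise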
[1] = test system: Akkermansia muciniphila
In short: (§1)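 For each compound at 20 µM (1% DMSO), gut bacterial monocultures seeded at OD600 0.05 grew anaerobically in mGAM at 37 °C in round-bottom 96-well plates. Hourly OD600 readings over 24 h gave growth curves whose minimum OD was set to 0. Area under these curves was normalised to the plate median of solvent-only wells, or to row and column medians on the industrial chemical plate. Values are medians of three biological replicates grown on separate days.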

[2] = test system: Bacteroides caccae
In short: as §1

[3] = test system: Bacteroides clarus
In short: as §1

[4] = test system: Bacteroides dorei
In short: as §1

[5] = test system: Bacteroides stercoris
In short: as §1

[6] = test system: Bacteroides thetaiotaomicron
In short: as §1

[7] = test system: Bacteroides uniformis
In short: as §1

[8] = test system: Bifidobacterium longum subsp. longum
In short: as §1

[9] = test system: Clostridium difficile
In short: as §1

[10] = test system: Collinsella aerofaciens
In short: as §1

[11] = test system: Coprococcus comes
In short: as §1

[12] = test system: Escherichia coli ED1a
In short: as §1

[13] = test system: Escherichia coli IAI1
In short: as §1

[14] = test system: Eubacterium rectale
In short: as §1

[15] = test system: Fusobacterium nucleatum subsp. animalis
In short: as §1

[16] = test system: Lactobacillus gasseri
In short: as §1

[17] = test system: Lactobacillus paracasei
In short: as §1

[18] = test system: Odoribacter splanchnicus
In short: as §1

[19] = test system: Parabacteroides distasonis
In short: as §1

[20] = test system: Parabacteroides merdae
In short: as §1

Measured: growth AUC

O=C(O)COc1ccc(Cl)cc1CO
inactive: [1] 1.15 | [2] 0.99 | [3] 0.995 | [4] 0.721 | [5] 0.938 | [6] 0.971 | [7] 0.98 | [8] 1 | [9] 1.03 | [10] 0.96 | [11] 0.999 | [12] 0.964 | [13] 1.01 | [14] 1.05 | [15] 0.931 | [16] 0.852 | [17] 0.993 | [18] 0.96 | [19] 0.91 | [20] 0.978

COC(=O)COc1ccc(Cl)cc1C
inactive: [1] 0.917 | [2] 1.04 | [3] 0.986 | [4] 1.01 | [5] 1.03 | [6] 1.01 | [7] 1.01 | [8] 0.805 | [9] 0.989 | [10] 1.01 | [11] 1.04 | [12] 0.969 | [13] 1.01 | [14] 0.979 | [15] 1.03 | [16] 1.01 | [17] 1.03 | [18] 1.01 | [19] 1.01 | [20] 1.03

COC(=O)c1ccc(CNS(C)(=O)=O)cc1S(=O)(=O)NC(=O)Nc1nc(OC)cc(OC)n1
inactive: [1] 0.864 | [2] 0.988 | [3] 1.02 | [4] 1.01 | [5] 0.871 | [6] 0.991 | [7] 1.01 | [8] 0.917 | [9] 1.02 | [10] 1.01 | [11] 1.04 | [12] 1.02 | [13] 1.01 | [14] 1.01 | [15] 0.977 | [16] 0.961 | [17] 0.925 | [18] 1.07 | [19] 1.03 | [20] 1.02

COc1ccc(Oc2ccc(NC(=O)N(C)C)cc2)cc1
inactive: [1] 0.887 | [2] 1 | [3] 0.958 | [4] 0.98 | [5] 0.951 | [6] 0.982 | [7] 0.948 | [8] 0.957 | [9] 0.99 | [10] 1 | [11] 0.992 | [12] 0.977 | [13] 0.996 | [14] 0.851 | [15] 0.906 | [16] 1.11 | [17] 1.01 | [18] 0.974 | [19] 0.989 | [20] 0.943

ClC=C(c1ccc(Cl)cc1)c1ccc(Cl)cc1
inactive: [1] 1.05 | [2] 0.896 | [3] 0.959 | [4] 0.914 | [5] 0.945 | [6] 0.975 | [7] 0.996 | [8] 1 | [9] 0.977 | [10] 0.893 | [11] 0.942 | [12] 0.99 | [13] 0.977 | [14] 0.977 | [15] 0.98 | [16] 0.915 | [17] 0.946 | [18] 1.07 | [19] 0.977 | [20] 0.948

COC(=O)CSc1cc(N=c2sc(=O)n3n2CCCC3)c(F)cc1Cl
inactive: [1] 1.11 | [2] 1 | [3] 0.999 | [4] 0.945 | [5] 1.04 | [6] 0.94 | [7] 0.988 | [8] 0.985 | [9] 0.982 | [10] 1.01 | [11] 0.999 | [12] 1.02 | [13] 0.963 | [14] 1.12 | [15] 1.03 | [16] 0.862 | [17] 0.974 | [18] 1.01 | [19] 0.796 | [20] 0.967

CC(C)N(C(=O)CS(=O)(=O)[O-])c1ccc(F)cc1.[Na+]
inactive: [1] 0.977 | [2] 1.02 | [3] 0.979 | [4] 0.984 | [5] 0.966 | [6] 0.948 | [7] 1.04 | [8] 0.944 | [9] 1.05 | [10] 0.957 | [11] 0.982 | [12] 0.983 | [13] 0.984 | [14] 1.02 | [15] 0.956 | [16] 1.01 | [17] 0.957 | [18] 1.13 | [19] 1.02 | [20] 0.995

CP(=O)(O)CCC(=O)O
inactive: [1] 0.928 | [2] 0.975 | [3] 0.956 | [4] 1.01 | [5] 1.01 | [6] 1.03 | [7] 0.967 | [8] 1.03 | [9] 1.04 | [10] 1 | [11] 0.993 | [12] 0.973 | [13] 0.999 | [14] 0.804 | [15] 0.999 | [16] 1.14 | [17] 0.999 | [18] 1.04 | [19] 0.974 | [20] 0.993

CCOC(=O)c1cnn(C)c1S(=O)(=O)NC(=O)Nc1nc(OC)cc(OC)n1
inactive: [1] 1.08 | [2] 0.999 | [3] 1.02 | [4] 1 | [5] 1.15 | [6] 0.966 | [7] 1.03 | [8] 1.06 | [9] 0.982 | [10] 1 | [11] 0.991 | [12] 1.02 | [13] 1.01 | [14] 1.08 | [15] 1.09 | [16] 1.1 | [17] 1.02 | [18] 0.759 | [19] 1.03 | [20] 1.02

COc1cc(Cl)ccc1Oc1ccc(Cl)cc1Cl
inactive: [1] 1.03 | [2] 0.902 | [3] 0.933 | [4] 0.948 | [5] 0.93 | [6] 0.984 | [7] 0.98 | [8] 0.872 | [9] 1.01 | [10] 1.01 | [11] 0.938 | [12] 0.996 | [13] 1 | [14] 0.99 | [15] 0.851 | [16] 1 | [17] 1.16 | [18] 0.947 | [19] 0.988 | [20] 0.929

COc1nc(NC(=O)NS(=O)(=O)c2ccccc2C(F)(F)F)nc(C(F)(F)F)n1
inactive: [1] 1.06 | [2] 1.03 | [3] 0.979 | [4] 0.971 | [5] 1 | [6] 0.974 | [7] 1 | [8] 1.01 | [9] 0.987 | [10] 1.01 | [11] 1.01 | [12] 0.99 | [13] 1 | [14] 0.979 | [15] 0.988 | [16] 0.899 | [17] 0.986 | [18] 1.06 | [19] 0.996 | [20] 0.964

CN(C)C(=O)Nc1ccc(Cl)c(Cl)c1
inactive: [1] 0.951 | [2] 0.995 | [3] 0.975 | [4] 0.981 | [5] 1.08 | [6] 0.99 | [7] 0.954 | [8] 1.09 | [9] 0.965 | [10] 0.992 | [11] 1.02 | [12] 0.985 | [13] 0.963 | [14] 0.978 | [15] 1.02 | [16] 0.968 | [17] 0.971 | [18] 0.888 | [19] 1.09 | [20] 0.907

Oc1cccc2ccccc12
inactive: [1] 1 | [2] 1.04 | [3] 1 | [4] 0.987 | [5] 0.943 | [6] 0.993 | [7] 0.976 | [8] 0.999 | [9] 0.98 | [10] 0.959 | [11] 0.96 | [12] 0.994 | [13] 0.982 | [14] 0.957 | [15] 0.988 | [16] 0.976 | [17] 1.02 | [18] 0.975 | [19] 0.983 | [20] 0.997

COC(=O)c1ccc(I)cc1S(=O)(=O)[N-]C(=O)Nc1nc(C)nc(OC)n1.[Na+]
inactive: [1] 1.25 | [2] 0.901 | [3] 0.992 | [4] 0.933 | [5] 1.01 | [6] 1.06 | [7] 0.941 | [8] 1.01 | [9] 0.991 | [10] 0.977 | [11] 0.947 | [12] 1.02 | [13] 0.948 | [14] 1.07 | [15] 1.14 | [16] 0.919 | [17] 0.969 | [18] 1.07 | [19] 0.95 | [20] 1.01

CCCOC(=O)c1ccc(O)cc1
inactive: [1] 0.879 | [2] 0.979 | [3] 0.986 | [4] 1.02 | [5] 0.993 | [6] 0.989 | [7] 0.984 | [8] 1.01 | [9] 0.98 | [10] 1.01 | [11] 1 | [12] 0.986 | [13] 0.971 | [14] 0.951 | [15] 0.985 | [16] 1.06 | [17] 1.01 | [18] 0.945 | [19] 1.01 | [20] 0.988

CC(C)N(C(=O)CS(=O)CC(=O)O)c1ccc(F)cc1 (stereo not given)
inactive: [1] 0.994 | [2] 0.965 | [3] 0.94 | [4] 0.969 | [5] 0.988 | [6] 0.987 | [7] 0.958 | [8] 1.03 | [9] 1.01 | [10] 1 | [11] 0.957 | [12] 1 | [13] 0.941 | [14] 0.829 | [15] 0.969 | [16] 1.01 | [17] 0.97 | [18] 1.06 | [19] 1.08 | [20] 0.977
